Assay results as given in ChEMBL document CHEMBL3433997, “St. Jude Leishmania screening dataset” (2016).

Target: Hexose transporter 1 (Plasmodium falciparum) (UniProt O97467)
Assay: ST_JUDE_LEISH: Cytotoxicity at 2uM final concentration against transgenic Leishmania Mexicana promastigotes LmPfHT that are glucose transport deficient and complemented with the Plasmodium falciparum hexose transporter. Activity is measured by DNA content using SYBR green in vitro
Assay type: functional

Compound | inhibition [%]
CCNc1cc(C)nc(Nc2ccc(NC(=O)C3CCCC3)cc2)n1 | 6.7
CCOc1cc(C(=O)N[C@@H](Cc2ccccc2)[C@H](O)CNCc2cccc(OC)c2)cc(N2CCCCS2(=O)=O)c1 | 5.25
CCn1c(-c2nonc2N)nc2c(-c3cc4ccccc4s3)ncc(C(=O)N3CCC(N)C3)c21 (centres undefined) | 98.3
COc1cc(NC(=O)c2ccc(-c3ccc(C(C)=O)cc3)s2)ccc1OCCN1CCCC1 | -0.14
COc1ccc(Nc2nc(NN=Cc3cc(Br)c(O)cc3O)nc(Nc3ccc([N+](=O)[O-])cc3)n2)cc1 | 0.96
CCN(CC)/C(=N/C(=N)NCc1ccc(Cl)cc1Cl)NCCCCCCN/C(=N\C(=N)NCc1ccc(Cl)cc1Cl)N(CC)CC | 1.69
O=C(Nc1ccncc1)c1cc(C(=O)Nc2ccncc2)cc([N+](=O)[O-])c1 | -3.19
Cc1ccc(NC(=O)c2cccc(C#N)c2)cc1-c1ccc(C(=O)Nc2ccncc2)cc1 | 9.75
COc1ccc(NC(=O)[C@H](Cc2ccccc2)Nc2cc(C)nc(Nc3ccccc3)n2)cc1 | 14.5
COCCN(C(=O)Cc1cccs1)C(C(=O)NCc1ccc(OC)cc1)c1ccc(C(C)C)cc1 (centres undefined) | -3.02
CCN(CC)CCN(Cc1ccc(-c2ccc(C(F)(F)F)cc2)nc1)C(=O)Cn1c(SCc2ccc(F)cc2)nc(=O)c2sccc21 | 1.65
Cc1cc(NCCc2ccccc2)nc(NC(=N)Nc2cccc(Cl)c2)n1 | 1.42
CC(C)C(NC(=O)Cc1cccc2ccccc12)C(=O)Nc1cccc(C#N)c1 (centres undefined) | 3.27
COc1cc2nc(NCCN3CCOCC3)n3nc(-c4ccccc4)nc3c2cc1OC | 6.56
